Assay outcomes (PubChem BioAssay)
12-LOX inh: blocks human arachidonate 12S-lipoxygenase; AID 1671190; 1.1% of 580,000 active; purified 12hLO, xylenol orange hydroperoxide absorbance; Potency, µM (top dose mostly 108 µM), actives largely listed as inhibitors; P18054
Target sequence (P18054 whole entry, looked up): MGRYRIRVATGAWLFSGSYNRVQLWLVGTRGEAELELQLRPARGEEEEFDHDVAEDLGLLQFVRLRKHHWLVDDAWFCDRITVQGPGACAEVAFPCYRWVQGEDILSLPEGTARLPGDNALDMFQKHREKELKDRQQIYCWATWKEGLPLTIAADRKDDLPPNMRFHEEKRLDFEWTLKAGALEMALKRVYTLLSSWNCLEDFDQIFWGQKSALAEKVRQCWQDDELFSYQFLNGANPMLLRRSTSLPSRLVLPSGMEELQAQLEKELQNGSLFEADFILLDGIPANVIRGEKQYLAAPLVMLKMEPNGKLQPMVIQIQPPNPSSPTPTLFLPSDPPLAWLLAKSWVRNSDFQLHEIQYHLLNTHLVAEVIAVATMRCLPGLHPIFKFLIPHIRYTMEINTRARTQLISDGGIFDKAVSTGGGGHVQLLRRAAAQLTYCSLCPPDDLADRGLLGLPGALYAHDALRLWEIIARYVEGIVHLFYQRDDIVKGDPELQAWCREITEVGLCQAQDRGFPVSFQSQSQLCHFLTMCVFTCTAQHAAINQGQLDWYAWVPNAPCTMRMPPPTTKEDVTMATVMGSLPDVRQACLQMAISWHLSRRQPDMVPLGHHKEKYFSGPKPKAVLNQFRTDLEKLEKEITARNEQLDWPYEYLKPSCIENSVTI
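Hydroperoxide product was detected by ferrous iron/xylenol orange as the 573 to 405 nm absorbance ratio. Arachidonic acid at 40 uM (final) was turned over for 30 min at room temperature by 150 nM human 12hLO, pH 7.0 Hepes buffer, after 15 min compound preincubation.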
ATXN viability: cell viability loss in ATXN counter-screen | S2 cells (HEK-293 line with an ATXN2-luciferase reporter) viability, CellTiter-Fluor protease fluorescence, 24 h | AID 651635 | 0.49% of 400,000 active | Potency, µM (highest dose often 56.7 µM), actives largely listed as cytotoxic; further: nearly all actives have a fitted effect of over 40% in size
TGFb inhibitor: blocks TGF-b signaling; 1.2% of 410,000 active; Potency, µM (titrated, usually from 46.1 µM), hits mostly inhibitors; HepG2 CAGA-GFP TGF-b/SMAD3 reporter, GFP fluorescence, 18 h; TGF-beta stimulated, 500 pg/mL final; further: nearly all actives have a fitted effect of over 65% in size
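Using HEPG2 CAGA-GFP reporter cells at 1000 cells/well, we pinned test compounds, stimulated with recombinant TGF-beta (500 pg/mL final) and measured total well GFP after 18 h.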
HepG2 viability: counter-screen for TGF-b inhibitors: cytotoxicity in HepG2 cells; Potency, µM (top dose mostly 46.1 µM), usual class: cytotoxic; 0.76% of 410,000 active; HepG2 CAGA-GFP viability, ATP luminescence, 18 h; AID 588856
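HepG2 CAGA-GFP cells (1000/well, DMEM with 1% FBS) received compound, then TGF-beta at 500 pg/mL final, and were incubated 18 hours at 37 degrees C. Viability was read by CellTiter-Glo luminescence. Media-only wells were set as complete cell-killing and DMSO as no toxicity.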
ATXN2 expr inh: inhibitors of ATXN2 expression; 0.72% of 360,000 active; Potency, µM (series often up to 57 µM), hits mostly inhibitors; HEK-293 ATXN2-luciferase reporter, luminescence, 24 h; further: nearly all actives have a fitted effect of over 55% in size
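ATXN2-luciferase reporter cells (luciferase flanked by upstream and downstream ATXN2 gene portions) were treated 24 h at 37 °C with compounds at up to 57 uM. SteadyGlo luminescence gave expression; GF-AFC fluorescence gave viability.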
A number is an active result; - = inactive; ? = inconclusive; . = no result given; ! = not active in a repeat. Compounds with a hit are over-represented: about 2.7% of the library has one in this group of screens. The call rests on the fitted dose curve; in most records, active means well fitted curve in the direction sought with a large enough effect; inconclusive means small, poorly fitted or top-dose-only effect, or another doubt; inactive means no such curve, though single readings can be large; an effect the other way counts as inactive or inconclusive.

SMILES	12-LOX inh	ATXN viability	TGFb inhibitor	HepG2 viability	ATXN2 expr inh
Cc1ccc2c(=O)cc(C(=O)Nc3cccc(Cl)c3)oc2c1C	-	.	.	.	.
O=C(CN1CCN(CC(=O)Nc2cccc(F)c2)CC1)NCCc1c[nH]c2ccccc12	-	.	.	.	.
O=C1C=C(N(CCO)Cc2ccccc2)c2ccccc2C1=O	.	.	8.9µM	10µM	27µM
C[C@@H]1COC(=O)[C@H](NC(=O)OCC2c3ccccc3-c3ccccc32)C/C=C\C[C@@H](CC(=O)N[C@@H](CO)Cc2ccccc2)C(=O)N1	?	?	-	-	-
COc1ccc(C(C)=O)cc1CSCc1ccc(C#N)cc1	-	.	.	.	.
Cc1cccc(Nc2n[nH]c(=S)s2)c1C	6.31µM	-	-	-	-
COC(=O)CCC(=O)Oc1cc(C)c(C2(c3cc(C(C)C)c(OC(=O)CCC(=O)OC)cc3C)OC(=O)c3ccccc32)cc1C(C)C	-	.	.	.	.
CC(=O)OC(C(=O)N1CCN(c2ccc(F)cc2)CC1)c1ccccc1 (centres undefined)	-	-	-	-	-
c1cncc(-c2cncnc2NCc2cccs2)c1	7.9µM	.	.	.	.
Cc1cc(C)c2c(CN3CCN(Cc4ccccc4)CC3)cc(=O)oc2c1	14µM!	-	-	-	-
O=C(COc1ncnc2c(Cl)cc(Cl)cc12)NCc1ccccc1Cl	-	.	.	.	.
COc1ccc(-c2nnc3ccc(Nc4ccc(F)cc4)nn23)cc1	-	.	.	.	.
O=C(Nc1cn[nH]c1)C1CCN(c2ccc(C(F)(F)F)cn2)CC1	-	.	.	.	.
Cc1nn(C)c2sc(C(=O)NCCc3ccc(C(=O)O)cc3)cc12	-	.	.	.	.
NS(=O)(=O)c1ccc(N2N=C(c3ccccc3)CC2c2cccc(Cl)c2)cc1 (centres undefined)	?	-	?	-	?
Oc1ccccc1CN1CCC(O)(c2csc(CN3CCc4ccccc4C3)n2)CC1	-	.	.	.	.
CC(=O)CCc1oc2ccc(C)cc2c1-c1ccc(C)o1	?	-	-	-	-
COc1ccc(C2Cn3nnc(-c4nc(-c5ccc(F)c(Br)c5)no4)c3CO2)cc1 (centres undefined)	-	.	.	.	.
N#Cc1cc2nc(O)c(O)nc2cc1[N+](=O)[O-]	?	-	-	-	-
COc1cccc(/C=N/NC(=O)Cn2nc(C)c([N+](=O)[O-])c2C)c1O	-	?	-	-	16µM
CC(=O)Nc1ccc(S(=O)(=O)/N=C2\C(=O)c3ccccc3C([O-])=C2n2cc[n+](-c3ccccn3)c2)cc1	?	?	?	-	.
O=c1cnc2cnc(OCc3ccccc3)nc2n1CCc1ccccc1	-	.	.	.	.
Cc1cccc(OCC(=O)N2CCC3(CC2)NC(=O)N(Cc2ccccc2)C3=O)c1	-	.	.	.	.
CCOC(=O)C1C(=O)C=C(c2ccccc2)CC1c1ccc(Br)cc1 (centres undefined)	-	.	.	.	.
O=C(COc1ccc(F)cc1)N1CCC2(CC1)NC(=O)N(c1ccc(F)cc1)N2	2.51µM	.	.	.	.
SMILES	12-LOX inh	ATXN viability	TGFb inhibitor	HepG2 viability	ATXN2 expr inh
CC(=O)OCC(=O)[C@@]1(O)CC[C@H]2[C@@H]3CCC4=CC(=O)C=C[C@]4(C)[C@@H]3[C@@H](O)C[C@@]21C	-	.	.	.	-
O=C(Cn1cnc2onc(-c3ccc(Cl)cc3)c2c1=O)Nc1ccc(F)cc1	45µM	-	-	-	-
O=C(NCc1ccccc1)C(c1ccc(-c2ccccc2)cc1)n1c(=O)c(-c2ccco2)nc2ccccc21 (centres undefined)	14.1µM	.	.	.	.
CCOC(=O)c1ccc(NS(=O)C23CC4CC(CC(C4)C2)C3)cc1 (centres undefined)	7.08µM	-	-	-	-
CCCCCCCCN1C(=O)[C@H](CC(=O)NCc2ccc(OC)c(OC)c2)C[C@@]2(C(=O)OCC)CCCC=C12	?	14µM	.	.	?
O=C(Oc1c(Cl)cc(Cl)c2cccnc12)c1cccc([N+](=O)[O-])c1	.	-	?	-	20µM
Cc1cc2oc(=O)cc(CN3CCN(CCO)CC3)c2cc1O	-	.	.	.	.
Cc1cccc(C)c1NC(=O)C(c1ccc(-c2ccccc2)cc1)n1c(=O)c(-c2ccco2)nc2ccccc21 (centres undefined)	12.6µM	.	.	.	.
CC(C)CC(=O)Nc1nc2ccc(S(C)(=O)=O)cc2s1	-	-	-	11.2µM	-
COc1ccc(C(=O)Nc2sc3c(c2C(N)=O)CCCC3)cc1OC	-	.	.	.	.
COc1ccc(N=c2nc(-c3ccccc3)n(-c3ccc(C)cc3)s2)cc1	.	.	4µM	-	.
CN(C1=C(NC(=O)c2ccc(Cl)cc2)C(=O)c2ccccc2C1=O)c1ccccc1	-	?	12.6µM	-	?
COc1cccc(C2NC(=S)NC(C)=C2C(=O)c2ccccc2)c1OC (centres undefined)	45µM	-	-	-	-
COC(=O)N1C(=O)[C@](CC(C)C)(c2ccccc2)N1C(=O)OC	-	?	8.91µM	-	-
Cc1[nH]c2c(C(=O)NC3CCCC3)cccc2c1C	-	.	.	.	.
O=S(=O)(c1ccccc1)n1nc(-c2ccc(Cl)cc2)nc1NCc1ccccc1	-	.	.	-	.
COc1ccccc1CNS(=O)(=O)c1cc(CN2C(=O)c3cccnc3C2=O)ccc1OC	35µM	-	-	-	.
CN1CCCCCC(O)c2cc(C(=O)NCCc3ccncc3)ccc21 (centres undefined)	-	.	.	.	.
C[C@]12c3[nH]c4cc(-c5ccco5)ccc4c3CCN1C(=O)[C@@H](CC(=O)NCCN1CCOCC1)C[C@@H]2C(=O)N1CCOCC1	-	-	-	-	-
Cn1c2c(c(=O)[nH]c1=O)C(c1ccc(C(=O)O)cc1)C1=C(N2)c2ccccc2C1=O (centres undefined)	45µM	.	.	.	.
CC(=O)Nc1cc(-c2cccc(F)c2)cn2c(-c3ccc(F)c(Cl)c3)cnc12	-	?	17.8µM	-	-
CCCCCCn1c(=O)n2n(c1=O)[C@@H]1CN(S(=O)(=O)c3ccc(C)cc3)C[C@]1(O)[C@@H](OC(=O)NC1CC1)C2	?	-	-	-	-
CCOC(=O)c1nc2ccccc2nc1NCc1ccco1	-	.	.	.	.
COc1ccc(/C=C2/Sc3ccc(C(=O)NCCCN4CCOCC4)cc3NC2=O)cc1OC	-	?	14.1µM	20µM	-
CC(=O)Oc1ccc2c(C)c(CC(=O)Nc3ncc(C)s3)c(=O)oc2c1	-	.	.	.	.
O=c1oc2ccccc2c(NC2CCCC2)c1NS(=O)(=O)c1ccc(Br)s1	-	.	.	.	.
CC(=O)Nc1cccc(C(=O)/C=C/c2ccc(F)cc2)c1	-	?	?	13µM	?
CCOC(=O)c1c(NC(=O)CSc2nncs2)sc(C)c1-c1ccccc1	-	-	11µM	-	-
O=C(CSCc1ccc(Cl)cc1)Nc1ccc(O)cc1C(=O)O	6.31µM	-	-	-	-
